In PubChem BioAssay AID2429 (National Center for Advancing Translational Sciences (NCATS), 2010) one finds Potency data, which are given here for one molecule.

In the experiment the target is 15-hydroxyprostaglandin dehydrogenase [NAD(+)] (Homo sapiens) (UniProt P15428). Nature of the experiment: Confirmation qHTS Assay for Inhibitors of HPGD (15-Hydroxyprostaglandin Dehydrogenase). The following applies: recombinant HPGD, NADH fluorescence, PGE2 substrate. The source says:
Assay Overview: Human 15-Hydroxyprostaglandin dehydrogenase (HPGD) catalyzes the inactivation of prostaglandin E2, and plays a major role in cancer biology by antagonizing the oncogenic potential of cyclooxygenase type 2 (COX2). Assays are available, based on absorbance/fluorescence increase of NADH with the substrate 15-OH prostaglandin E2. Inhibition of HPGD activity was screened by utilizing prostaglandin as an electron donor and NAD+ as an electron acceptor/cofactor. An increase in the fluorescence intensity due to conversion of NAD+ to NADH was used to measure the enzyme activity. This assay is a confirmation screen of primary qHTS protocol (See AID 894). References 1. Myung SJ, Rerko RM, Yan M, Platzer P, Guda K, Dotson A, Lawrence E, Dannenberg AJ, Lovgren AK, Luo G, Pretlow TP, Newman RA, Willis J, Dawson D, Markowitz SD. 15-Hydroxyprostaglandin dehydrogenase is an in vivo suppressor of colon tumorigenesis. Proc Natl Acad Sci U S A. 2006 Aug 8;103(32):12098-102. 2. […]
Buffer: 50 mM Tris-HCl, 0.01% Tween 20, pH 8. […] The plates were immediately transferred to and read 5 times every 30 seconds on ViewLux High-throughput CCD imager (Perkin-Elmer) using 360 nm excitation and 450 nm emission fluorescence protocol. The fluorescence intensity difference between the last and the first time points was used to compute reaction progress.
In general terms: qHTS replaces the single test concentration by a dilution series.

Molecules are shown by their SMILES. The list shows a part of the results. Calls of active or inactive are those of the source. Calls come from the whole dose curve.

Chain of 15-hydroxyprostaglandin dehydrogenase [NAD(+)] (Homo sapiens) (P15428 whole entry, looked up): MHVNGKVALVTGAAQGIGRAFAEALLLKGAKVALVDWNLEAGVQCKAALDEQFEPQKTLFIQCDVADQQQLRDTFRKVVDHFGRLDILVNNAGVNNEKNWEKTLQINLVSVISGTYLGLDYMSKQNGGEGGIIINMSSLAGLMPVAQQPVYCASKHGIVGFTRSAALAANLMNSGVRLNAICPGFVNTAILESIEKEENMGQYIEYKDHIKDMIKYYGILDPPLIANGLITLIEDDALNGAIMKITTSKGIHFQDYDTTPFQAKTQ

As for `CCN(CC)C(=O)c1ccc(NC(=O)c2cc(-n3cnnc3)ccc2Cl)cc1`, the Potency is 7.08 µM (active).
